# Screening data as filed in PubChem.
# In the library only some 2.8% were active in any assay of this set; here they are far more common.
# Pol iota inh: blocks human DNA polymerase iota activity | AID 588590 | Pol iota fluorescent replication assay, 10 min | Potency, µM (highest dose often 115 µM), without a hit: at the top dose activity, negative = inhibition, hits mostly inhibitors | hit rate 1% among 390,000; further: potency means the concentration at half of the fitted maximal effect
#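 Fluorescent replication assay read twice, at 0 min and 10 min after adding 50 nM (final) substrate. Enzyme (10 nM) and compounds were first incubated 15 min at room temperature; enzyme-free buffer wells were negative controls.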
# WRN helicase inh: WRN helicase (human) inhibition; Q14191; WRN helicase unwinding, fluorescent forked duplex, kinetic; Potency, µM (series often up to 114 µM), for inactives: at the highest dose activity change, negative = inhibition, actives largely listed as inhibitors; hit rate 0.46% among 360,000; AID 651768; further: potency means the concentration at half of the fitted maximal effect; on the % scale 0 is the no-effect control and ±100 the full control effect; nearly all actives have a fitted effect of over 55% in size
#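 WRN at 20 nM final was preincubated with compound for 15 min at room temperature; reaction started with 100 nM forked duplex oligonucleotide carrying fluorophore and quencher plus 2 mM ATP (final). Unwinding followed kinetically by red fluorescence (ex 525/em 598 nm).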
# POLB inh: inhibitors of human DNA polymerase beta; P06746; Pol beta primer extension/strand displacement, fluorescence kinetic; Potency, µM (doses to about 114 µM), without a hit: at the top dose activity change, negative = inhibition, most hits filed as inhibitors; hit rate 1.3% among 340,000; further: potency means the concentration at half of the fitted maximal effect; on the % scale 0 is the no-effect control and ±100 the full control effect
#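 10 nM enzyme + cpd, 15 min RT; start with substrate 50 nM final; read 0 min and after 10 min RT. Corrected, normalized data; 4-parameter Hill curve fit.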
# PI5P4K alpha inh: inhibitors of human PI5P4K alpha; AID 652105; P48426; hit rate 1.2% among 330,000; PI5P4Kalpha enzyme, ADP-Glo luminescence, 60 min; hits give low values; max response, %; active means max response of -50% or lower; inconclusive means between -30% and -50%; inactive means -30% or higher; further: value at the top dose of about 77 µM; on the % scale 0 is the no-effect control and ±100 the full control effect
#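 Controls without substrate or without enzyme flank wells where PI5P4Kalpha converts substrate using 5 microM ATP (final). Incubation lasts 60 minutes at room temperature; ADP formed is read by ADP-Glo luminescence.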
# POLH inh: inhibitors of human DNA polymerase eta; hit rate 1.2% among 390,000; AID 588591; Potency, µM (series often up to 114 µM), without a hit: at the highest dose activity change, negative = inhibition, actives largely listed as inhibitors; recombinant Pol eta, fluorescent DNA replication assay; Q9Y253; further: potency means the concentration at half of the fitted maximal effect; on the % scale 0 is the no-effect control and ±100 the full control effect
#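 Pol eta at 10 nM preincubated with compounds 15 min at room temperature; reaction started with fluorescent substrate (50 nM final) and read kinetically at 0 and 10 min.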
# Pol kappa inh: inhibitors of human DNA polymerase kappa | Q9UBT6 | purified Pol kappa, fluorescent DNA synthesis assay, 10 min | Potency, µM (highest dose often 107 µM), for inactives: top-dose activity, negative = inhibition, hits mostly inhibitors | hit rate 0.53% among 400,000 | AID 588579; further: potency means the concentration at half of the fitted maximal effect; on the % scale 0 is the no-effect control and ±100 the full control effect
# Target sequence (Q9UBT6 whole entry, looked up): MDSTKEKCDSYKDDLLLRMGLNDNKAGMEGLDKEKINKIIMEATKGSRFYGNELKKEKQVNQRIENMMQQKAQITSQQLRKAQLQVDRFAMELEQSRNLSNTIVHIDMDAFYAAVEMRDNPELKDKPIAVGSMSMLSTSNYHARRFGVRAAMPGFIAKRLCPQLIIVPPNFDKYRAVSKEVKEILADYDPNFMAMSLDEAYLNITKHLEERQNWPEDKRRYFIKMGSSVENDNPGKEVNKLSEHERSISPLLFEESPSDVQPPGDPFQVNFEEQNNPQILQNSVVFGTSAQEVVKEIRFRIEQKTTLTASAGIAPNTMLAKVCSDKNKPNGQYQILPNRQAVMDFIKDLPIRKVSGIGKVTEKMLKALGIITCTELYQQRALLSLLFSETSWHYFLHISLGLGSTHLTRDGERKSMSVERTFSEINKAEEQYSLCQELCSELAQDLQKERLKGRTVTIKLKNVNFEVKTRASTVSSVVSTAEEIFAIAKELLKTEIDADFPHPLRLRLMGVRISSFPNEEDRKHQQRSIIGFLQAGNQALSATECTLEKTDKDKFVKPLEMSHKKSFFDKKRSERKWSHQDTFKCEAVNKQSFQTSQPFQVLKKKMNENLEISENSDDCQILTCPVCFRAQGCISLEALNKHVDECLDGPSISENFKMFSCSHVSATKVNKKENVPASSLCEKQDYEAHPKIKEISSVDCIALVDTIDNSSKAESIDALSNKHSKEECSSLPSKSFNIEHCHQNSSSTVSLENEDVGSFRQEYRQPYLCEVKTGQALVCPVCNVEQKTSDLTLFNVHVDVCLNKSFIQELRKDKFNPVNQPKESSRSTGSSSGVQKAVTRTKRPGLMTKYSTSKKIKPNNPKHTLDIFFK
#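 Activity was followed as the change in fluorescence between reads at 0 and 10 min after starting the reaction with 50 nM substrate. Beforehand, 10 nM polymerase had been preincubated with compound for 15 min at room temperature.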
# The depositor's hits bear a star; ? = inconclusive; nt = no result shown; [ ] = remark or other dose. Unless noted, the call rests on the fitted dose curve; in most records, active means well fitted curve in the direction sought with a large enough effect; inconclusive means small, poorly fitted or top-dose-only effect, or another doubt; inactive means no such curve, though single readings can be large; an effect the other way counts as inactive or inconclusive.
SMILES,Pol iota inh,WRN helicase inh,POLB inh,PI5P4K alpha inh,POLH inh,Pol kappa inh
O=c1cc(CSc2nnnn2-c2ccccc2)nc2scc(-c3ccccc3)n12,?,-12%,25µM*,?,-14%,?
CC1(C)CC(=O)C2=C(C1)NC(=O)NC2c1ccccc1 (centres undefined),0%,10%,23%,8,-5%,-12%
CCc1c(C)nc2cc(-c3cccc(Br)c3)[nH]n2c1=O,6%,-27%,25µM*,-1,-28%,4%
C=CCOC(=O)C1=C(C)NC(SCC(=O)OCC)=C(C#N)C1c1ccc(O)c(OC)c1 (centres undefined),8%,-34%,?,-54*,?,-14%
Cc1ccc(N2C(=O)/C(=C/c3ccco3)SC2=S)cc1,?,-13%,?,2,-23%,?
CCOc1cc(/C=C2\N=C(SCC)SC2=O)cc([N+](=O)[O-])c1OC(C)=O,?,-22%,16µM*,-68*,45µM*,?
Cc1nc2ccc(NC(=O)N3CCOCC3)cc2nc1C,31%,1%,0%,2,-9%,-4%
Cc1ccc(N=C2NC(=O)/C(=C/c3cccs3)S2)cc1C,4%,-11%,10µM*,-20,-15%,0%
Cc1ccc(C)c2c1CCCC2=O,nt,3%,nt,1,-6%,nt
CC(=O)Nc1cc(OC(C)=O)c2nonc2c1OC(C)=O,0.79µM*,-11%,0%,nt,50µM*,-10%
CCN(CC)c1ccc(NC(=O)C2=CC=CN3CCS(=O)(=O)N=C23)cc1,32%,3%,nt,1,-15%,8%
Cc1cc(C)c(S(=O)(=O)NCC(c2ccc(N(C)C)cc2)N2CCOCC2)c(C)c1 (centres undefined),-10%,nt,27%,nt,-2%,-9%[60.1 µM]
C1CCC(NC2=NCCC2)CC1,6%,-4%,-2%,nt,-6%,-8%
COc1ccc(O)c(/C=N/NC(=O)c2ccc(N3CCCC3=O)cc2)c1,?,-16%,10µM*,3,-11%,-45%
COc1ccccc1CNC(=O)C(C)Sc1ccsc1[N+](=O)[O-] (centres undefined),?,-32%,4%,-8,40µM*,-31%
Cc1ccccc1Cn1c2ccccc2c2cnn(CC(=O)NCC(C)c3ccccc3)c(=O)c21 (centres undefined),-11%,nt,23%,nt,4%,-4%
COC(=O)CCCC1=CC2=CC(=O)C(C)(OC(=O)c3cccs3)C(=O)C2=CN1c1ccc(OC)cc1 (centres undefined),61%,-7%,0%,-9,-10%,-23%
CC1=C(C(N)=O)C(c2ccc(C)cc2)n2nc(SCc3ccccc3F)nc2N1 (centres undefined),-6%,nt,0%,nt,4%,3%
Cc1cccc(NC(=O)c2c(NC(=O)c3ccco3)sc3c2CCC(C(C)(C)C)C3)c1 (centres undefined),?,nt,15%,nt,9%,4%
Cc1cc(C(=O)Nc2cccc3ccccc23)co1,16%,-8%,3%,-2,-7%,1%
COc1cc(Br)c(C2CC(=O)Nc3cc4c(cc32)OCCO4)cc1OC (centres undefined),19%,nt,-4%,nt,-14%,4%
CC(/C=C/c1ccco1)=N\NC(=O)c1cccnc1,40µM*,?,?,nt,?,?
COc1ccc(NC(=O)CSc2nc(-c3cccc(C)c3)[nH]c2-c2ccccc2)cc1OC,?,nt,-29%,nt,-2%,-26%
COc1ccc(CC(=O)n2[nH]c(=O)ccc2=O)cc1OC,51%,22µM*,-16%,?,-12%,-9%
CCOC(=O)C1=C(c2ccccc2)N=c2s/c(=C\c3cc(OC)c(OC)c(OC)c3)c(=O)n2C1c1cccs1 (centres undefined),?,-22%,3%,nt,-12%,-18%
SMILES,Pol iota inh,WRN helicase inh,POLB inh,PI5P4K alpha inh,POLH inh,Pol kappa inh
COc1ccc(N2CC(NC(=O)C3CC3)CC2=O)cc1 (centres undefined),-27%,nt,2%,nt,2%,-12%[60.1 µM]
COc1cccc(C2CC(=O)Nc3c2c(=O)n(C)c2ncnn32)c1OC (centres undefined),14%,nt,31%,nt,-11%,5%
CCOc1ccc(CCNC(=O)c2nnn(CC(=O)Nc3ccc(C)cc3)c2N)cc1OCC,?,-12%,25µM*,-1,-1%,?
Cc1ccc(NC(=O)C(=O)NCC(c2cccnc2)N2CCN(Cc3ccccc3)CC2)cc1 (centres undefined),-14%,nt,3%,nt,7%,-3%
Cc1ccc(CSc2nc3c(c(=O)[nH]2)C(c2cccc(F)c2F)CC(=O)N3)cc1 (centres undefined),-3%,nt,8%,nt,-5%,-15%
O=C1C(C=Nc2ccccc2)=C(O)c2ccccc21,20%,-1%,41%,-11,10%,0%
O=C(O)c1ccc2c(=O)n3c(nc2c1)/C(=C/c1ccc(F)cc1)CC3,3%,4%,3%,-16,-4%,10%
Cc1ccc(C)n1-c1ccc(C(=O)NN)cc1,16µM*,-11%[57.1 µM],13%,?,-14%,?
COc1ccc(-c2nnc(SCC(=O)N(C)Cc3ccccc3)o2)cc1OC,60%,nt,-7%,nt,79µM*,-4%
O=C(/C=C/c1ccc(O)c(O)c1)c1ccc(S(=O)(=O)N2CCCCCC2)cc1,?,?,?,-64*,7.9µM*,-36%
COc1ccccc1/C=C/c1onc(C)c1S(=O)(=O)N1CCC(C(=O)N2CCC(C)CC2)CC1,16%,nt,-2%,nt,-16%,-5%[60.1 µM]
O=S(=O)(NCC(O)COCc1ccco1)c1cccs1 (centres undefined),22µM*,?,22µM*,?,20µM*,35µM*
O=C(CCCN1C(=O)S/C(=C/C=C/c2ccccc2)C1=O)Nc1ccc(C(=O)O)cc1,?,-3%[11.6 µM],79%,-29,89µM*,-13%
Cc1c(C(=O)Nc2ccc(F)cc2F)nnn1-c1ccccc1Br,39%,nt,-25%,nt,-16%,2%
Cc1[nH]c(=O)c(C(=O)/C=C/c2ccccc2F)c2c1CCCC2,18µM*,-8%,-1%,nt,?,-9%
O=Nc1c2cc(-c3ccccc3)[nH]nc-2c2ccccc12,-6%,-4%,40µM*,-10,-8%,-6%
O=c1c2ccc(F)cc2sn1-c1ccccc1,nt,-7%,nt,-108*,-15%,nt
Cc1c(C)c2ccc(OCC(=O)Nc3ccc(S(N)(=O)=O)cc3)c(C)c2oc1=O,?,-14%[57.1 µM],32µM*,-3,?,?
O=C(O)C1CCCN1S(=O)(=O)c1ccc(Cl)c(Cl)c1 (centres undefined),?,-4%,1%,nt,2%,-12%[60.1 µM]
O=C(Nc1ccc(S(=O)(=O)Nc2ncccn2)cc1)c1nn(Cc2ccccc2)c(=O)c2ccccc12,?,-10%,?,-24,79µM*,-19%
Fc1cccc(Nc2nc(-c3ccncc3)nc3ccccc23)c1,?,?,13µM*,-7,14µM*,-23%
COCCCNc1oc(-c2cccs2)nc1S(=O)(=O)c1ccc(C)cc1,79%,-4%,40µM*,7,-19%,-3%
